# Experimental data reported in PubChem BioAssay (EPA / NIEHS).
# Several values for one entry are separate records, joined by “and”; a condition that tells them apart may be missing. Identical values can stand only once. Activity calls are given as the source filed them. How the source made its calls: active means hit-call score of the fitted dose curve at least 0.9, where 1 is the maximum; inactive means score below 0.9.
# How the values were obtained:
# [1] = BSK_hDFCGF_SRB: Viability Assessment in the BioMAP Diversity Plus: hDFCGF Assay (AID 2283061); conditions: primary human foreskin fibroblasts;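 further: cells exposed to compound for 24 h before the read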
# Method in brief: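 Human foreskin fibroblasts in 96-well plates were treated 24 h. Total protein was measured by 0.1% SRB staining after 10% TCA fixation, read at 560 nm. Data were fitted bidirectionally against DMSO.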
# [2] = read-out: TIMP metallopeptidase inhibitor 1 (TIMP1), TIMP1 (gene 7076); test: BSK_hDFCGF_TIMP1: BioMAP Diversity Plus: hDFCGF Assay for TIMP metallopeptidase inhibitor 1 (TIMP1) Biomarker Activity (AID 2283062); conditions: primary human foreskin fibroblasts; actives raise or lower the signal
# Method in brief: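 Human foreskin fibroblast primary cultures dosed for 24 h; secreted/surface TIMP-1 quantified by ELISA. Bidirectional curve fitting against DMSO baseline; cytotoxicity tracked in parallel cultures by SRB total-protein staining.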
# [3] = read-out: Matrix Metallopeptidase 1 (MMP1), MMP1 (gene 4312); test: BSK_hDFCGF_MMP1: BioMAP Diversity Plus: hDFCGF Assay for Matrix Metallopeptidase 1 (MMP1) Biomarker Activity (AID 2283064); conditions: primary human foreskin fibroblasts; actives raise or lower the signal
# Method in brief: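 hDFCGF primary fibroblasts (human foreskin); chemical added; 24 h; MMP1 by ELISA; bidirectional fit vs DMSO.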
# [4] = read-out: Vascular cell adhesion molecule 1 (VCAM1), VCAM1 (gene 7412); test: BSK_hDFCGF_VCAM1: BioMAP Diversity Plus: hDFCGF Assay for Vascular cell adhesion molecule 1 (VCAM1) Biomarker Activity (AID 2283065); conditions: primary human foreskin fibroblasts; actives raise or lower the signal;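 on AC50: VCAM-1 protein level quantified by ELISA after 24 h chemical exposure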
# Method in brief: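 Human foreskin fibroblast primary cells dosed with chemical, VCAM-1 measured by ELISA at 24 h. Bidirectional curve fitting relative to DMSO as negative control/baseline.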
# [5] = read-out: Plasminogen activator inhibitor-1 (PAI1), SERPINE1 (gene 5054); test: BSK_hDFCGF_PAI1: BioMAP Diversity Plus: hDFCGF Assay for Plasminogen activator inhibitor-1 (PAI1) Biomarker Activity (AID 2283066); conditions: primary human foreskin fibroblasts; actives raise or lower the signal
# Method in brief: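 Human foreskin fibroblast primary cells, 24 h chemical exposure; PAI-1 measured by ELISA. Bidirectional fitting relative to DMSO; parallel cultures stained with SRB for total protein to flag overt cytotoxicity.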
# [6] = read-out: Intercellular Adhesion Molecule 1 (ICAM1), ICAM1 (gene 3383); test: BSK_KF3CT_ICAM1: BioMAP Diversity Plus: KF3CT Assay for Intercellular Adhesion Molecule 1 (ICAM1) Biomarker Activity (AID 2283067); conditions: primary human keratinocytes with fibroblasts; actives raise or lower the signal
# Method in brief: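 Human keratinocyte–foreskin fibroblast co-culture was treated for 24 h. Cell-surface ICAM-1 was quantified by ELISA, fitted bidirectionally relative to DMSO. Cytotoxicity was checked in parallel cultures by SRB total-protein staining.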
# [7] = read-out: Interferon-gamma inducible Protein 10 (IP10), CXCL10 (gene 3627); test: BSK_KF3CT_IP10: BioMAP Diversity Plus: KF3CT Assay for Interferon-gamma inducible Protein 10 (IP10) Biomarker Activity (AID 2283068); conditions: primary human keratinocytes with fibroblasts; actives raise or lower the signal
# Method in brief: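 KF3CT co-culture (keratinocytes + foreskin fibroblasts), 24 h compound, IP-10 by ELISA; bidirectional fit vs DMSO baseline.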
# [8] = BSK_KF3CT_SRB: Viability Assessment in the BioMAP Diversity Plus: KF3CT Assay (AID 2283069); conditions: primary human keratinocytes with fibroblasts;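 further: total protein by sulforhodamine B staining as a cytotoxicity measure; read 24 h after compound addition; fitted for both signal gain and loss against DMSO baseline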
# Method in brief: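 Keratinocytes co-cultured with foreskin fibroblasts (human primary); chemical added, 24 h; fix 10% TCA, stain 0.1% SRB, A560. Bidirectional fit vs DMSO.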
# [9] = read-out: Interleukin-1 alpha (IL1a), IL1A (gene 3552); test: BSK_KF3CT_IL1a: BioMAP Diversity Plus: KF3CT Assay for Interleukin-1 alpha (IL1a) Biomarker Activity (AID 2283070); conditions: primary human keratinocytes with fibroblasts; actives raise or lower the signal
# Method in brief: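 Chemicals were dosed onto co-cultured human keratinocytes and foreskin fibroblasts, IL-1a was quantified by ELISA at 24 h, and activity was fitted in both directions relative to DMSO controls.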
# [10] = read-out: TIMP metallopeptidase inhibitor 2 (TIMP2), TIMP2 (gene 7077); test: BSK_KF3CT_TIMP2: BioMAP Diversity Plus: KF3CT Assay for TIMP metallopeptidase inhibitor 2 (TIMP2) Biomarker Activity (AID 2283071); conditions: primary human keratinocytes with fibroblasts; actives raise or lower the signal
# Method in brief: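 Co-culture of human primary keratinocytes and foreskin fibroblasts, measured 24 h after chemical dosing. TIMP-2 quantified by ELISA and fitted in both directions relative to DMSO. Cytotoxicity checked in parallel cultures by SRB total-protein staining.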
# [11] = read-out: Transforming growth factor beta 1 (TGFb1), TGFB1 (gene 7040); test: BSK_KF3CT_TGFb1: BioMAP Diversity Plus: KF3CT Assay for Transforming growth factor beta 1 (TGFb1) Biomarker Activity (AID 2283072); conditions: primary human keratinocytes with fibroblasts; actives raise or lower the signal
# Method in brief: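 Human keratinocyte/foreskin fibroblast co-culture; TGF-b1 measured by ELISA 24 h after dosing, fitted bidirectionally versus DMSO. Cytotoxicity checked in parallel cultures by total protein (SRB staining, 560 nm).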
# [12] = read-out: C-C motif chemokine 2 (Homo sapiens) (UniProt P13500); test: BSK_KF3CT_MCP1: BioMAP Diversity Plus: KF3CT Assay for Monocyte Chemoattractant Protein 1 (MCP1/CCL2) Biomarker Activity (AID 2283073); conditions: primary human keratinocytes with fibroblasts; actives raise or lower the signal
# Method in brief: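 Human keratinocyte–foreskin fibroblast co-culture; MCP-1 measured by ELISA 24 h after dosing. Bidirectional fit vs DMSO; cytotoxicity tracked by SRB total protein in parallel cultures.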
# [13] = read-out: Matrix Metallopeptidase 9 (MMP9), MMP9 (gene 4318); test: BSK_KF3CT_MMP9: BioMAP Diversity Plus: KF3CT Assay for Matrix Metallopeptidase 9 (MMP9) Biomarker Activity (AID 2283074); conditions: primary human keratinocytes with fibroblasts; actives raise or lower the signal;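 on AC50: MMP9 protein level quantified by ELISA in the co-culture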
# Method in brief: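 Human keratinocyte/foreskin fibroblast co-culture; compound added; 24 h; MMP-9 by ELISA; bidirectional fit vs DMSO baseline.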
# [14] = read-out: urokinase plasminogen activator (uPA), PLAU (gene 5328); test: BSK_KF3CT_uPA: BioMAP Diversity Plus: KF3CT Assay for urokinase plasminogen activator (uPA) Biomarker Activity (AID 2283075); conditions: primary human keratinocytes with fibroblasts; actives raise or lower the signal
# Method in brief: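 ELISA readout of uPA, analyzed for signal gain or loss relative to DMSO, from a human primary keratinocyte–foreskin fibroblast co-culture measured 24 h after chemical treatment.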
# [15] = read-out: CD40, CD40 (gene 958); test: BSK_LPS_CD40: BioMAP Diversity Plus: LPS Assay for CD40 Biomarker Activity (AID 2283076); conditions: primary human HUVEC with PBMC; actives raise or lower the signal
# Method in brief: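 HUVEC plus PBMC co-culture stimulated with LPS; CD40 quantified by ELISA 24 h after compound dosing. Fitting was bidirectional relative to DMSO. SRB staining of parallel cultures flagged overt cytotoxicity.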
# [16] = read-out: E-selectin (Homo sapiens) (UniProt P16581); test: BSK_LPS_Eselectin: BioMAP Diversity Plus: LPS Assay for Eselectin Biomarker Activity (AID 2283077); conditions: primary human HUVEC with PBMC; actives raise or lower the signal
# Method in brief: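 Human umbilical vein endothelial cells co-cultured with PBMC under LPS stimulation; cell-surface E-selectin measured by ELISA 24 h after dosing. Change in either direction versus DMSO, with SRB total-protein staining in parallel cultures for cytotoxicity.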
# [17] = read-out: Interleukin-8 (IL8), CXCL8 (gene 3576); test: BSK_LPS_IL8: BioMAP Diversity Plus: LPS Assay for Interleukin-8 (IL8) Biomarker Activity (AID 2283078); conditions: primary human HUVEC with PBMC; actives raise or lower the signal
# Method in brief: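 Human umbilical vein endothelial cells co-cultured with PBMC, LPS-stimulated, exposed to compound for 24 h. IL-8 quantified by ELISA; fitted in both directions against DMSO, with SRB total-protein staining of parallel cultures for cytotoxicity.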
# [18] = BSK_LPS_SRB: Viability Assessment in the BioMAP Diversity Plus: LPS Assay (AID 2283079); conditions: primary human HUVEC with PBMC;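 further: total protein by sulforhodamine B absorbance as a cytotoxicity measure; measured one day after compound addition; fitted in both directions against DMSO so loss or gain of signal counts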
# Method in brief: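 Co-culture of human umbilical vein endothelial cells and PBMC, read 24 h after dosing. Total protein by 0.1% SRB staining after 10% TCA fixation, absorbance at 560 nm; bidirectional fit against DMSO.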
# [19] = read-out: Monokine induced gamma interferon (MIG), CXCL9 (gene 4283); test: BSK_hDFCGF_MIG: BioMAP Diversity Plus: hDFCGF Assay for Monokine induced gamma interferon (MIG) Biomarker Activity (AID 2283063); conditions: primary human foreskin fibroblasts; actives raise or lower the signal
# Method in brief: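 MIG/CXCL9 measured by ELISA 24 h after dosing primary human skin fibroblasts. Activity fitted in both directions against DMSO controls. Cytotoxicity was checked in parallel cultures by SRB staining read at 560 nm.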
# Chain of E-selectin (Homo sapiens) (P16581 whole entry, looked up): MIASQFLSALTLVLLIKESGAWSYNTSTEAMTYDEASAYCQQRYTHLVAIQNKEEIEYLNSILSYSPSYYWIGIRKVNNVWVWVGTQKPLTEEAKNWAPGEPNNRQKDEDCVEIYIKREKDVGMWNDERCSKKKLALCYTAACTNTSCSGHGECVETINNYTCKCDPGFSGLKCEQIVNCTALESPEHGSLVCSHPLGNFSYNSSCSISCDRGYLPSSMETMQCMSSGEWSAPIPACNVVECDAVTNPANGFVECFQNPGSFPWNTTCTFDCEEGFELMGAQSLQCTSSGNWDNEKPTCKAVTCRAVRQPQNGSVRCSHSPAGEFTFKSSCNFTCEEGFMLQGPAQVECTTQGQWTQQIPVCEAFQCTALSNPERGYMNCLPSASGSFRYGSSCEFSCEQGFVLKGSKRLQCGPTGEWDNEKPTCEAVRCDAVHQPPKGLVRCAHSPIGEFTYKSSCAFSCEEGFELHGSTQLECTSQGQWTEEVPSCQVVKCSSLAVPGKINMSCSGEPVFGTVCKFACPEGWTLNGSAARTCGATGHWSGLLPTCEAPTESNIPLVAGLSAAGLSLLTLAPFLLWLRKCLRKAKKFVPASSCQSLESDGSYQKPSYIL
compound,measurement,setting,value
Cc1c(O)cccc1O,outcome,[1],inactive
same,outcome,[2],inactive
same,outcome,[3],inactive
same,outcome,[4],inactive
same,outcome,[5],inactive
same,outcome,[6],inactive
same,outcome,[7],inactive
same,outcome,[8],inactive
same,outcome,[9],inactive
same,outcome,[10],inactive
same,outcome,[11],inactive
same,outcome,[12],inactive
same,outcome,[13],inactive
same,outcome,[14],inactive
same,outcome,[15],inactive
same,outcome,[16],inactive
same,outcome,[17],inactive
same,outcome,[18],inactive
CCCC(C)C(=O)OCC (stereo not given),outcome,[1],inactive
same,outcome,[2],inactive
same,outcome,[19],inactive
same,outcome,[3],inactive
same,outcome,[4],inactive
same,outcome,[5],inactive
same,outcome,[6],inactive
same,outcome,[7],inactive
same,outcome,[8],inactive
same,outcome,[9],inactive
same,outcome,[10],inactive
same,outcome,[12],inactive
same,outcome,[13],inactive
same,outcome,[14],inactive
same,outcome,[15],inactive
same,outcome,[16],inactive
same,outcome,[17],inactive
same,outcome,[18],inactive
Nc1cccc(N)n1,outcome,[1],inactive
same,outcome,[2],inactive
same,outcome,[3],inactive
same,outcome,[4],inactive
same,outcome,[5],inactive
same,outcome,[6],inactive
same,outcome,[7],inactive
same,outcome,[8],inactive
same,outcome,[9],inactive
same,outcome,[10],inactive
same,outcome,[11],inactive
same,outcome,[12],inactive
same,outcome,[13],inactive
same,outcome,[14],inactive
same,outcome,[15],inactive
same,outcome,[16],inactive
same,outcome,[17],inactive
same,outcome,[18],inactive
C=C(C)C(=O)OCCCCCCCCCCCC,outcome,[1],inactive
same,outcome,[2],inactive
same,outcome,[3],inactive
same,outcome,[4],inactive
same,outcome,[5],inactive
same,outcome,[6],inactive
same,outcome,[7],inactive
same,outcome,[8],inactive
same,outcome,[9],inactive
same,outcome,[10],inactive
same,outcome,[11],inactive
same,outcome,[12],inactive
same,outcome,[13],inactive
same,outcome,[14],inactive
same,outcome,[15],inactive
same,outcome,[16],inactive
same,outcome,[17],inactive
same,outcome,[18],inactive
CC(C)C(=O)OCCc1ccccc1,outcome,[1],inactive
same,outcome,[2],inactive
same,outcome,[19],inactive
same,outcome,[3],inactive
same,outcome,[4],inactive
same,outcome,[5],inactive
same,outcome,[6],inactive
same,outcome,[7],inactive
same,outcome,[8],inactive
same,outcome,[9],inactive
same,outcome,[10],inactive
same,outcome,[12],inactive
same,outcome,[13],inactive
same,outcome,[14],inactive
same,outcome,[15],inactive
same,outcome,[16],inactive
same,outcome,[17],inactive
same,outcome,[18],inactive
c1ccc(Nc2cccc3ccccc23)cc1,AC50,[1],32.7 µM (active) and 33.1 µM (active)
same,AC50,[2],29.6 µM (active) and 28.8 µM (active)
same,AC50,[19],27.5 µM (active) and 23.4 µM (active)
same,AC50,[3],30.7 µM (active) and 30 µM (active)
same,AC50,[4],21.2 µM (active) and 20 µM (active)
same,AC50,[5],13.1 µM (active) and 12.3 µM (active)
same,AC50,[6],30.7 µM (active) and 37.7 µM (active)
same,AC50,[7],34.2 µM (active) and 35.7 µM (active)
same,AC50,[8],31.8 µM (active) and 34.8 µM (active)
same,AC50,[9],29.8 µM (active) and 28.6 µM (active)
same,AC50,[10],34.5 µM (active) and 33.3 µM (active)
same,AC50,[12],28.8 µM (active) and 26.7 µM (active)
same,AC50,[13],31.3 µM (active) and 31.7 µM (active)
same,AC50,[14],33.8 µM (active) and 32.2 µM (active)
same,AC50,[15],22.9 µM (active) and 30.7 µM (active)
same,AC50,[17],24.5 µM (active) and 20 µM (active)
same,AC50,[18],31.5 µM (active) and 32.4 µM (active)
CC=C(C)C(C)=O,outcome,[1],inactive
same,outcome,[2],inactive
same,outcome,[3],inactive
same,AC50,[4],6.7 µM (active)
same,outcome,[5],inactive
same,outcome,[6],inactive
same,outcome,[7],inactive
same,outcome,[8],inactive
same,outcome,[9],inactive
same,outcome,[10],inactive
same,outcome,[11],inactive
same,outcome,[12],inactive
same,outcome,[13],inactive
same,outcome,[14],inactive
same,outcome,[15],inactive
same,outcome,[16],inactive
same,outcome,[17],inactive
same,outcome,[18],inactive
